High-throughput results deposited in PubChem BioAssay by National Center for Advancing Translational Sciences (NCATS).
TRHR enhancer-1 = TRH receptor (human) allosteric enhancement. 0.66% of 360,000 active. AID 493056. enhancement, % at 2 µM. P34981. TRHR cells, fluo-8 calcium fluorescence, EC20 TRH enhancement; in the data active = enhancement above about 30%
Target sequence (P34981 whole entry, looked up): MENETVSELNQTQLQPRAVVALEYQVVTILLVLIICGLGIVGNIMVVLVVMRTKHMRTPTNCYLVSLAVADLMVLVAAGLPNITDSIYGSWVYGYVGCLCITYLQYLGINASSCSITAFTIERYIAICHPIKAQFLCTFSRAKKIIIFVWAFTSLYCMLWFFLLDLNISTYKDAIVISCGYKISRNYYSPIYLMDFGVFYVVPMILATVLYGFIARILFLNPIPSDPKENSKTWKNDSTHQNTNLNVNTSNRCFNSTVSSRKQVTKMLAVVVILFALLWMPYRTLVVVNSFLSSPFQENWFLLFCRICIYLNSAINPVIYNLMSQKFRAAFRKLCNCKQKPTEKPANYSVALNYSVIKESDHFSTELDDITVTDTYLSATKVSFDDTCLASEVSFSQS
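TRHR-expressing cells loaded with fluo-8 calcium dye were read kinetically (ex 480/em 530) during compound addition, then stimulated with an EC20 of TRH (10 nM final). Enhancement of the Gq-mediated intracellular calcium response was scored.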
D1 antagonist = blocks dopamine activation of the human D1 receptor. P21728. HEK293 TREx D1 cells, calcium flux, dopamine EC80; hits give low values. activity change, negative = inhibition, % at 10 µM. 3.2% of 360,000 active. AID 504652; in the data active = activity change below about -30%
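Inducible Hek293 Trex D1 cells (tetracycline, overnight, 30 C). Calcium dye 30–90 min RT. Antagonist mode: EC80 dopamine added after 180 s compound read.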
TRHR agonist-1 = TRH receptor (human) agonism | TRHR cells, calcium flux fluo-8, FDSS agonist mode | activation, % at 2 µM | P34981 | 0.18% of 360,000 active
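TRHR-expressing cells loaded with fluo-8 calcium dye; 23 nL library compound pin-transferred, kinetic FDSS fluorescence (Ex 480/Em 530) recorded about 180 s for agonist-induced calcium release, before a 10 nM TRH EC20 addition for potentiator mode.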
D1 PAM = potentiators of human D1 dopamine receptor; P21728; AID 504651; HEK293 TREx D1 cells, calcium flux, dopamine EC20 potentiation; potentiation, % at 10 µM; 0.036% of 360,000 active; in the data active = potentiation above about 30%
D1 agonist = human D1 receptor agonism. HEK293 T-REx D1 cells, calcium flux, agonist mode. activation, % at 2 µM. 1% of 360,000 active. AID 504660
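Inducible HEK293 T-REx D1 cells, force-coupled to calcium signalling, were plated at 4000 cells/well with tetracycline and held overnight at 30 C. After no-wash calcium dye loading, compound-evoked calcium rise over 180 s flagged agonists.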
TRHR enhancer-2 = confirmation of human TRH receptor allosteric enhancers | shares compounds with TRHR enhancer-1 | TRH receptor cell assay, enhancer confirmation qHTS | activity change, negative = inhibition, % at 46.1 µM | 970 tested, under 10 active | AID 493076; active = well fitted curve in the direction sought with a large enough effect; inconclusive = small, poorly fitted or top-dose-only effect, or another doubt; inactive = no such curve, though single readings can be large; an effect the other way counts as inactive or inconclusive;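 also: compound effect scored on response to added TRH at EC20 of 10 nM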
TRHR agonist-2 = confirmation of human TRH receptor agonists; TRHR-expressing cells, agonist activation read-out; AID 493078; Potency, µM (titrated, usually from 46.1 µM), most hits filed as activators; 8% of 970 active; shares compounds with TRHR enhancer-1; active = well fitted curve in the direction sought with a large enough effect; inconclusive = small, poorly fitted or top-dose-only effect, or another doubt; inactive = no such curve, though single readings can be large; an effect the other way counts as inactive or inconclusive; also: nearly all actives have a fitted effect of over 75% in size
Each line names hits and unclear results; the compound was inactive in the other large screens (follow-up assays come after a bar, where shown). Shown are actives, neighbours in structure and some others; about 4.6% of the full set was active somewhere. Rule as the data show it, unless noted: active = activation above about 30%; inactive = the rest.

N=C1/C(=C\c2coc3ccc(O)cc3c2=O)C(=O)N=C2SC=CN12	TRHR agonist-1 59, D1 agonist 132 | TRHR enhancer-2 inactive | TRHR agonist-2 9.2µM
CCCCn1nnnc1NCc1ccc(OC)c(OC)c1OC	TRHR enhancer-1 45 | TRHR enhancer-2 inactive | TRHR agonist-2 inactive
COc1ccc(/C=N/NC(=O)c2nnn(-c3nonc3N)c2-c2cccs2)cc1OC	none
Cc1ccc(CNS(=O)(=O)c2cc(Br)cc3c2N(C(=O)C2CC2)CC3)cc1	none
COc1ccc(/C=C2\SC(=O)N(CCC(=O)Nc3ccccc3)C2=O)cc1OC	TRHR enhancer-1 57 | TRHR enhancer-2 inactive | TRHR agonist-2 inactive
CCOc1ccccc1NC(=O)C1CC(=O)n2ncnc2N1 (stereo unspecified)	TRHR enhancer-1 48 | TRHR enhancer-2 inactive | TRHR agonist-2 inactive
CCOC(=O)NC(N(O)c1cccc(Cl)c1)C(Cl)(Cl)Cl (stereo unspecified)	none
Cc1c(C2(O)C(=O)Nc3ccc(F)cc32)c(=O)n(-c2ccccc2)n1C (stereo unspecified)	TRHR enhancer-1 50 | TRHR enhancer-2 inactive | TRHR agonist-2 inactive
Oc1[nH]c2ccccc2c1N=Nc1ccc(F)cc1	none
Cc1ccc(C(=O)CN2C(=O)NC3(CCc4ccccc43)C2=O)s1 (stereo unspecified)	TRHR enhancer-1 58 | TRHR enhancer-2 inactive | TRHR agonist-2 inactive
N#Cc1c(-c2ccccc2)cc(-c2ccc3c(c2)OCO3)[nH]c1=O	TRHR enhancer-1 53 | TRHR enhancer-2 inactive | TRHR agonist-2 inactive
O=C(NCC1(N2CCOCC2)CCCCC1)c1cccc(S(=O)(=O)Nc2ccc(F)cc2)c1	none
Cn1c(-c2ccc3ccccc3n2)nc2cnccc21	TRHR enhancer-1 54 | TRHR enhancer-2 inconclusive | TRHR agonist-2 inactive
Cc1cc(SC(C)C(=O)NCC(=O)Nc2ccc(F)c(F)c2F)nc2ccccc12 (stereo unspecified)	TRHR enhancer-1 43 | TRHR enhancer-2 inconclusive | TRHR agonist-2 inactive
O=C(N/N=C/c1c(O)ccc2ccccc12)c1ccc(CO)nc1	TRHR agonist-1 32 | TRHR enhancer-2 inactive | TRHR agonist-2 inconclusive
Cc1cccc(/C(N)=N/OC(=O)c2ccc3c(c2)OCO3)c1	none
CC(C)C(=O)Nc1nnc(NC(=S)Nc2ccccc2)s1	TRHR enhancer-1 50 | TRHR enhancer-2 inactive | TRHR agonist-2 inactive
Clc1ccc(OCCN2CCCCC2)c(Cl)c1	none
CNC(=O)CN(C)S(=O)(=O)c1ccc(OC)c(Cl)c1	TRHR enhancer-1 75 | TRHR enhancer-2 inactive | TRHR agonist-2 inactive
O=C1CCCN1CN(C(=O)c1ccc2c(c1)OCO2)c1ccc(F)cc1	none
Cc1cc(C)c2c(n1)nn1c(NCCCN(C)C)cc(C)nc21	TRHR enhancer-1 57 | TRHR enhancer-2 inactive | TRHR agonist-2 inactive
O=C(Cc1ccc(Nc2nc(=S)[nH]c3ccccc23)cc1)NC1CCCCC1	none
Cc1ccc(OCC(=O)N(Cc2ccco2)Cc2ccco2)cc1	none
Cc1ccc(CNC(=O)C2CCN(S(=O)(=O)c3c(C)noc3/C=C/c3c(C)cc(C)cc3C)CC2)cc1	none
CC(=O)c1ccc(NC(=O)c2cc(S(=O)(=O)N3CCCCCC3)cn2C)cc1	none
CCc1nnc(NC(=O)CCC(=O)N2CCN(Cc3cc(Cl)ccc3OC)CC2)s1	TRHR enhancer-1 64 | TRHR enhancer-2 inactive | TRHR agonist-2 inactive
COc1cccc(SCC2(O)CCN(C(=O)c3ccc(Cl)cc3)CC2)c1	TRHR enhancer-1 59 | TRHR enhancer-2 inactive | TRHR agonist-2 inactive
CCOC(=O)CSc1cc(-c2ccccc2)nc2ncnn12	none
CCc1ccc2occ(CC(=O)Nc3ccccc3C(F)(F)F)c2c1	none
Cc1noc(C)c1S(=O)(=O)NCCc1csc2nc(-c3ccc(F)cc3)nn12	none (no result: D1 antagonist)
COc1ccccc1CN(C)C(=O)CN1CCN(S(=O)(=O)c2ccc3c(c2)OCCCO3)CC1	TRHR enhancer-1 55 | TRHR enhancer-2 inactive | TRHR agonist-2 inactive
O=C(COC(=O)CCc1ccc(S(=O)(=O)N2CCCCC2)cc1)Nc1cccc2ccccc12	none
Nc1ncnc(Nc2ccc(F)c(Cl)c2)n1	TRHR enhancer-1 45 | TRHR enhancer-2 inactive | TRHR agonist-2 inactive
COC(=O)CC(NC(=S)NC(=O)c1ccccc1)c1ccc(Br)cc1 (stereo unspecified)	none
O=C(Cc1c(O)c2ccccc2[nH]c1=O)NC1CCCCCCC1	none
COc1ccccc1N1CCN(C(=O)c2ccc(Cn3c(=S)[nH]c4cc5c(cc4c3=O)OCO5)cc2)CC1	none
CCOc1ccc(NC(C)C(=O)N/N=C/c2cccs2)cc1 (stereo unspecified)	TRHR enhancer-1 50 | TRHR enhancer-2 inactive | TRHR agonist-2 inactive
Cc1cccc(-n2c(N)cc(=O)nc2SCC(=O)Nc2ccccc2)c1	TRHR enhancer-1 45 | TRHR enhancer-2 inactive | TRHR agonist-2 inconclusive
CC(NC(=S)NC(=O)c1ccccc1Br)c1ccccc1 (stereo unspecified)	TRHR enhancer-1 47 | TRHR enhancer-2 inactive | TRHR agonist-2 inactive
CSc1ncc(Cl)c(C(=O)Nc2nc3ccc(F)cc3s2)n1	none
COC(=O)/C(C#N)=C1/C=Cc2ccccc2N1	TRHR enhancer-1 54 | TRHR enhancer-2 inactive | TRHR agonist-2 inconclusive
O=C(c1ccc(F)cc1)C1CCN(C(=O)Nc2ccccc2Cl)CC1	TRHR enhancer-1 50 | TRHR enhancer-2 inactive | TRHR agonist-2 inactive
C=CCNC(=O)c1c(N)n(-c2cccc(S(N)(=O)=O)c2)c2nc3ccccc3nc12	TRHR enhancer-1 43 | TRHR enhancer-2 inactive | TRHR agonist-2 inconclusive
O=C(NCc1ccc(F)cc1)C1CCN(S(=O)(=O)N2CCOCC2)CC1	none
CC(=O)Nc1sc(/C(C#N)=C/c2ccc(Cl)c(Cl)c2)nc1-c1ccc(C)cc1	D1 antagonist -49, TRHR agonist-1 68, D1 agonist 283 | TRHR enhancer-2 inactive | TRHR agonist-2 7.3µM
CCN(CC)N=Nc1ccc(S(N)(=O)=O)cc1	TRHR enhancer-1 58 | TRHR enhancer-2 inactive | TRHR agonist-2 inactive
COc1ccc2[nH]c3c(NCc4ccco4)ncnc3c2c1	none
O=C(c1nnsc1S(=O)c1ccc(Cl)cc1)N1CCOCC1 (stereo unspecified)	none
CN(Cc1cnn(C)c1)Cc1nc(COc2ccccc2)no1	TRHR enhancer-1 46 | TRHR enhancer-2 inactive | TRHR agonist-2 inactive
Cc1cc(C)n(-c2ccc(NC(=O)C3CCN(Cc4cnc(C)s4)CC3)cc2)n1	none
O=C(N/N=C\c1c(O)ccc2ccccc12)c1ccc(S(=O)(=O)N2CCCCC2)cc1	TRHR agonist-1 60, D1 agonist 52 | TRHR enhancer-2 inconclusive | TRHR agonist-2 18µM
Cc1ccsc1/C=C/C(=O)O	none
COC(=O)c1ccc(NC(=O)C2CCN(S(=O)(=O)c3ccc4c(c3)CCCN4C(C)=O)CC2)cc1	none
CCOC(=O)N/N=C/c1cn(CCCOc2ccccc2)c2ccccc12	none
COc1ccc(NC(=O)CCS(=O)(=O)c2ccc3nc(C)sc3c2)cc1OC	none
